# Like-named read-outs stand apart in the source and are kept apart here.
# Legend:
# AAK1 = test system: AAK1; parameters: species or system human, MV4-11 + K-562 + COLO205 + SK-N-BE2 + OVCAR-8; details: read-out: apparent Kd, n = 1
# CLK1 = test system: CLK1; parameters: species or system human, MV4-11 + K-562 + COLO205 + SK-N-BE2 + OVCAR-8; details: read-out: apparent Kd, compound concentrations: 100 nM and 1000 nM (sheet 'Samples'), n = 1
# CSNK2A2 = test system: CSNK2A2; parameters: species or system human, MV4-11 + K-562 + COLO205 + SK-N-BE2 + OVCAR-8; details: read-out: apparent Kd, compound concentrations: 100 nM and 1000 nM (sheet 'Samples'), n = 1
# Q6ZSR9 = Q6ZSR9 (human, UniProt Q6ZSR9); parameters: species or system MV4-11 + K-562 + COLO205 + SK-N-BE2 + OVCAR-8; details: read-out: apparent Kd, compound concentrations: 100 nM and 1000 nM (sheet 'Samples'), n = 1
# ABL1 = test system: ABL1; parameters: species or system human, MV4-11 + K-562 + COLO205 + SK-N-BE2 + OVCAR-8; details: read-out: apparent Kd, compound concentrations: 100 nM and 1000 nM (sheet 'Samples'), n = 1
# ABL2 = test system: ABL2; parameters: species or system human, MV4-11 + K-562 + COLO205 + SK-N-BE2 + OVCAR-8; details: read-out: apparent Kd, compound concentrations: 100 nM and 1000 nM (sheet 'Samples'), n = 1
# BCR = test system: BCR; parameters: species or system human, MV4-11 + K-562 + COLO205 + SK-N-BE2 + OVCAR-8; details: read-out: apparent Kd, compound concentrations: 100 nM and 1000 nM (sheet 'Samples'), n = 1
# EGFR = test system: EGFR; parameters: species or system human, MV4-11 + K-562 + COLO205 + SK-N-BE2 + OVCAR-8; details: read-out: apparent Kd, n = 1
# FRK = test system: FRK; parameters: species or system human, MV4-11 + K-562 + COLO205 + SK-N-BE2 + OVCAR-8; details: read-out: apparent Kd, compound concentrations: 100 nM and 1000 nM (sheet 'Samples'), n = 1
# FYN = test system: FYN; parameters: species or system human, MV4-11 + K-562 + COLO205 + SK-N-BE2 + OVCAR-8; details: read-out: apparent Kd, n = 1
# GAK = test system: GAK; parameters: species or system human, MV4-11 + K-562 + COLO205 + SK-N-BE2 + OVCAR-8; details: read-out: apparent Kd, n = 1
# HCK = test system: HCK; parameters: species or system human, MV4-11 + K-562 + COLO205 + SK-N-BE2 + OVCAR-8; details: read-out: apparent Kd, compound concentrations: 100 nM and 1000 nM (sheet 'Samples'), n = 1
# LCK = test system: LCK; parameters: species or system human, MV4-11 + K-562 + COLO205 + SK-N-BE2 + OVCAR-8; details: read-out: apparent Kd, n = 1
# LYN = test system: LYN; parameters: species or system human, MV4-11 + K-562 + COLO205 + SK-N-BE2 + OVCAR-8; details: read-out: apparent Kd, compound concentrations: 100 nM and 1000 nM (sheet 'Samples'), n = 1
# PTK6 = test system: PTK6; parameters: species or system human, MV4-11 + K-562 + COLO205 + SK-N-BE2 + OVCAR-8; details: read-out: apparent Kd, compound concentrations: 100 nM and 1000 nM (sheet 'Samples'), n = 1
# RIPK2 = test system: RIPK2; parameters: species or system human, MV4-11 + K-562 + COLO205 + SK-N-BE2 + OVCAR-8; details: read-out: apparent Kd, compound concentrations: 100 nM and 1000 nM (sheet 'Samples'), n = 1
# RIPK3 = test system: RIPK3; parameters: species or system human, MV4-11 + K-562 + COLO205 + SK-N-BE2 + OVCAR-8; details: read-out: apparent Kd, n = 1
# YES1 = test system: YES1; parameters: species or system human, MV4-11 + K-562 + COLO205 + SK-N-BE2 + OVCAR-8; details: read-out: apparent Kd, n = 1
# RET = test system: RET; parameters: species or system human, MV4-11 + K-562 + COLO205 + SK-N-BE2 + OVCAR-8; details: read-out: apparent Kd, n = 1
# [1] = compound concentrations:100 nM and 1000 nM (sheet 'Samples')
# Q6ZSR9, sequence (Q6ZSR9 whole entry, looked up): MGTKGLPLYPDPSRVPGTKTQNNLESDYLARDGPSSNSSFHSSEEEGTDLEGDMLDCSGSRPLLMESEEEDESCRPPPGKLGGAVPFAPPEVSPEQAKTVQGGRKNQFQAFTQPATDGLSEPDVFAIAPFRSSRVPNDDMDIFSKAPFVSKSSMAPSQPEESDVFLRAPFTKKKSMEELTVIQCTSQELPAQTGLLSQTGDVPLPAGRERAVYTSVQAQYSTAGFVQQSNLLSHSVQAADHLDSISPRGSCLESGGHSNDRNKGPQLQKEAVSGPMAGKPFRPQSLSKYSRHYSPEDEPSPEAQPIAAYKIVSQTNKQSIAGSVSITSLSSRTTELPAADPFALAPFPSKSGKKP
compound,measurement,setting,value
O=C1N=C(NCc2ccccc2)S/C1=C\c1ccc2ncccc2c1 [RO4442080-000],potency estimated from few doses,"AAK1; compound concentrations: 100 nM and 1000 nM (sheet 'Samples'), CATDS: 8.89289230622759E-2",1380 nM
same,potency estimated from few doses,CLK1; CATDS: 0.13842928601840401,521 nM
same,potency estimated from few doses,CSNK2A2; CATDS: 0.175887275734743,351 nM
same,potency estimated from few doses,Q6ZSR9; CATDS: 0.110093670656788,815 nM
CC(C)c1nc(-c2cccc(NS(=O)(=O)c3ccccc3)c2)c(-c2ccnc(Nc3ccc4c(c3)CN(C)CC4)n2)s1 [GSK1649598A],potency estimated from few doses,ABL1; CATDS: 2.01463365951845E-2,368 nM
same,potency estimated from few doses,ABL2; CATDS: 3.9720351054025098E-2,93.8 nM
same,potency estimated from few doses,BCR; CATDS: 1.4720639450574301E-2,924 nM
same,potency estimated from few doses,"EGFR; compound concentrations: 100 nM and 1000 nM (sheet 'Samples'), CATDS: 2.2005426873151199E-2",298 nM
same,potency estimated from few doses,FRK; CATDS: 2.08537323275855E-2,338 nM
same,potency estimated from few doses,"FYN; compound concentrations: 100 nM and 1000 nM (sheet 'Samples'), CATDS: 1.9244455455098501E-2",413 nM
same,potency estimated from few doses,"GAK; compound concentrations: 100 nM and 1000 nM (sheet 'Samples'), CATDS: 0.115621915519597",19.8 nM
same,potency estimated from few doses,HCK; CATDS: 1.6425065187182699E-2,643 nM
same,potency estimated from few doses,"LCK; compound concentrations: 100 nM and 1000 nM (sheet 'Samples'), CATDS: 3.58702015349356E-2",112 nM
same,potency estimated from few doses,LYN; CATDS: 2.0380924471609701E-2,358 nM
same,potency estimated from few doses,PTK6; CATDS: 1.42958167275793E-2,1030 nM
same,potency estimated from few doses,RIPK2; CATDS: 2.88864910940058E-2,167 nM
same,potency estimated from few doses,"RIPK3; compound concentrations: 100 nM and 1000 nM (sheet 'Samples'), CATDS: 1.96372512533491E-2",392 nM
same,potency estimated from few doses,"YES1; compound concentrations: 100 nM and 1000 nM (sheet 'Samples'), CATDS: 2.5454428176696801E-2",216 nM
Cc1ccc(O)cc1Nc1ccnc2cc(-c3ccc(CN4CCCCC4)o3)ccc12 [GW557777X],potency estimated from few doses,ABL1; CATDS: 4.3692235612931E-2,8.34 nM
same,potency estimated from few doses,ABL2; CATDS: 6.7746368355333403E-2,2.92 nM
same,potency estimated from few doses,BCR; CATDS: 0.10189444124387,1.17 nM
same,potency estimated from few doses,FRK; CATDS: 4.1928462897336198E-2,9.28 nM
same,potency estimated from few doses,"FYN; compound concentrations: 100 nM and 1000 nM (sheet 'Samples'), CATDS: 2.5035707525361502E-2",44.5 nM
same,potency estimated from few doses,"GAK; compound concentrations: 100 nM and 1000 nM (sheet 'Samples'), CATDS: 5.9852273314458602E-2",3.88 nM
same,potency estimated from few doses,HCK; CATDS: 2.2990890088698399E-2,60.9 nM
same,potency estimated from few doses,"LCK; compound concentrations: 100 nM and 1000 nM (sheet 'Samples'), CATDS: 1.5741185519971699E-2",353 nM
same,potency estimated from few doses,LYN; CATDS: 1.9191353458574801E-2,128 nM
same,potency estimated from few doses,PTK6; CATDS: 2.4564391165164502E-2,47.6 nM
same,potency estimated from few doses,"RET; compound concentrations: 100 nM and 1000 nM (sheet 'Samples'), CATDS: 4.4477848245190701E-2",7.97 nM
same,potency estimated from few doses,RIPK2; CATDS: 5.5536056615070897E-2,4.62 nM
same,potency estimated from few doses,"RIPK3; compound concentrations: 100 nM and 1000 nM (sheet 'Samples'), CATDS: 1.48381507951055E-2",508 nM
same,potency estimated from few doses,"YES1; compound concentrations: 100 nM and 1000 nM (sheet 'Samples'), CATDS: 2.43288733372133E-2",49.3 nM
O=C1N=C(NCCc2ccccn2)S/C1=C\c1ccc2ncccc2c1 [RO4508346-000],potency estimated from few doses,"AAK1; compound concentrations: 100 nM and 1000 nM (sheet 'Samples'), CATDS: 8.8556384492670503E-2",711 nM
same,potency estimated from few doses,CLK1; CATDS: 0.10354679729128299,485 nM
same,potency estimated from few doses,CSNK2A2; CATDS: 0.15250276369697799,229 nM
same,potency estimated from few doses,Q6ZSR9; CATDS: 9.3045263541922094E-2,625 nM
same,potency estimated from few doses,RIPK2; CATDS: 9.0933210372185796E-2,663 nM
O=C1N=C(N[C@@H](CO)c2ccccc2)S/C1=C\c1ccc2ncccc2c1 [RO4554340-000],potency estimated from few doses,"AAK1; compound concentrations: 100 nM and 1000 nM (sheet 'Samples'), CATDS: 0.158998542924943",1190 nM
same,potency estimated from few doses,CLK1; CATDS: 0.44812709075051699,156 nM
same,potency estimated from few doses,Q6ZSR9; CATDS: 0.16133585717123999,1140 nM
Cc1cccc(-c2cc(-c3c[nH]nc3-c3ccccn3)ccn2)c1 [GW679395X],potency estimated from few doses,FYN; [1],1290 nM
same,potency estimated from few doses,LCK; [1],1330 nM
CS(=O)(=O)Cc1ccc(Nc2nccc(-c3c(-c4cccc(NC(=O)C5CCCCC5)c4)nn4ncccc34)n2)cc1 [GSK350559A],potency estimated from few doses,EGFR; [1],1890 nM
same,potency estimated from few doses,RET; [1],1370 nM
same,potency estimated from few doses,RIPK3; [1],1130 nM
same,potency estimated from few doses,YES1; [1],461 nM
Nc1nc(-c2cccnc2)c(-c2ccnc3ccccc23)s1 [GW684083X],potency estimated from few doses,AAK1; [1],1960 nM
same,potency estimated from few doses,GAK; [1],1430 nM
CN1C(=O)c2ccccc2N(C)c2nc(Nc3cnn(C4CCNCC4)c3)ncc21 [XMD-17-51],potency estimated from few doses,ABL1; CATDS: 3.0247523924653401E-2,152 nM
same,potency estimated from few doses,ABL2; CATDS: 2.0369269177780699E-2,429 nM
same,potency estimated from few doses,BCR; CATDS: 6.3621758322441394E-2,32.4 nM
same,potency estimated from few doses,"FYN; compound concentrations: 100 nM and 1000 nM (sheet 'Samples'), CATDS: 1.52897278360091E-2",1140 nM
same,potency estimated from few doses,HCK; CATDS: 1.5765780158237999E-2,1000 nM
same,potency estimated from few doses,"LCK; compound concentrations: 100 nM and 1000 nM (sheet 'Samples'), CATDS: 2.0561496325198901E-2",418 nM
same,potency estimated from few doses,PTK6; CATDS: 1.5181861275826099E-2,1170 nM
same,potency estimated from few doses,"RET; compound concentrations: 100 nM and 1000 nM (sheet 'Samples'), CATDS: 5.3896447188978902E-2",44.2 nM
same,potency estimated from few doses,RIPK2; CATDS: 1.9176534260091301E-2,514 nM
same,potency estimated from few doses,"YES1; compound concentrations: 100 nM and 1000 nM (sheet 'Samples'), CATDS: 2.1066601667733099E-2",389 nM
